An excerpt weighted towards active compounds, which were near 3.1% of everything screened.
15-hLO-2 inh: qHTS Assay for Inhibitors of 15-hLO-2 (15-human lipoxygenase 2) | AID 881, 2007 | purified 15hLO-2, xylenol orange hydroperoxide absorbance | Polyunsaturated fatty acid lipoxygenase ALOX15B (Homo sapiens), O15296 | 110,000 compounds, 0.56% hits | Potency, µM (series often up to 57.1 µM), most hits filed as inhibitors; note: nearly all actives have a fitted effect of over 60% in size
Target sequence (O15296 whole entry, looked up): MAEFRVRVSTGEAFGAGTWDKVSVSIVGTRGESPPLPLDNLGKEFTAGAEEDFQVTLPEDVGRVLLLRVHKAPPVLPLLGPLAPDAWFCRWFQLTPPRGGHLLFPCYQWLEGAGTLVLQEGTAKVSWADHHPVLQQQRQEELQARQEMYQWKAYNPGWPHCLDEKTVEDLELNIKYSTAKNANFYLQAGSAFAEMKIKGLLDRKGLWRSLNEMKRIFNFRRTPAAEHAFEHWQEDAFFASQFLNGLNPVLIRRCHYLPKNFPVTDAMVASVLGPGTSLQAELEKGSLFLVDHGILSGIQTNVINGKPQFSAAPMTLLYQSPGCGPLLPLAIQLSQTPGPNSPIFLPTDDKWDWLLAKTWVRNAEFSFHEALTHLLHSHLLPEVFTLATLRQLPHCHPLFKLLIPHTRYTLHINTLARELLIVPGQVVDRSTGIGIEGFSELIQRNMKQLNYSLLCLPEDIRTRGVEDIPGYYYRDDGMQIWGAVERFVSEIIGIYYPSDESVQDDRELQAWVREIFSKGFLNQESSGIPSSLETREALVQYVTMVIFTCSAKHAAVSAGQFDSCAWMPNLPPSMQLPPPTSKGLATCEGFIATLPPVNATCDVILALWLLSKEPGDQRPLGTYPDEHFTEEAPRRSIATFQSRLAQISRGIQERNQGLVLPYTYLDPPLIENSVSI
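Purified human 15hLO-2 (50 nM) preincubated 15 min with compound, then 45 uM arachidonic acid for 90 min at RT in 25 mM Hepes pH 7.5, 0.01% Triton X-100. Hydroperoxide detected by Fe-xylenol orange; 573/405 nm absorbance ratio.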
PNC assembly inh: High Content Assay for Compounds that inhibit the Assembly of the Perinucleolar Compartment | PC3M PTB-GFP, PNC prevalence imaging, 16 h; active compounds read low | activity change (PNC), negative = inhibition, % at 10 µM | 140,000 compounds, 3.1% hits | AID 2417, 2010;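 active = readout at or below -70, meaning at least 70% loss of cells showing the perinucleolar compartment, a nuclear body marking cancer cells; inconclusive = readout between -30 and a set limit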
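Read-out is percentage of cells bearing a perinucleolar compartment, from automated 20x imaging of fixed, Hoechst-stained PC3M PTB-GFP cells. Cells were seeded 4 h, then exposed 16 h to compound (23 nl of library stock) in duplicate plates.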
12-hLO inh: qHTS Assay for Inhibitors of 12-hLO (12-human lipoxygenase) | 150,000 compounds, 0.12% hits | AID 1452, 2008 | purified 12-hLO, xylenol orange hydroperoxide absorbance | Potency, µM (titrated, usually from 57.1 µM), actives largely listed as inhibitors; note: nearly all actives have a fitted effect of over 55% in size
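Lipoxygenase turnover measured by absorbance at 573 and 405 nm after Fe-XO development. Human 12hLO 150 nM, arachidonate 40 uM, pH 7.0 Hepes buffer with detergent; 15 min compound preincubation, 30 min reaction.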
Numbers stand for hits; . = inactive; ? = inconclusive; / = no result given; [ ] = another dose, or the depositor's remark. Unless noted, calls come from the whole dose curve; as a rule, active = well fitted curve in the direction sought with a large enough effect; inconclusive = small, poorly fitted or top-dose-only effect, or another doubt; inactive = no such curve, though single readings can be large; an effect the other way counts as inactive or inconclusive.

SMILES | 15-hLO-2 inh | PNC assembly inh | 12-hLO inh
O=C(NCc1ccco1)C1CC2CCC1C2 (centres undefined) | . | . | .
O=S(=O)(c1ccc(N2CCCC2)nc1)N1CCOCC1 | . | . | .
CCCCC(c1nnnn1CCOC)N1CCN(CC)CC1 (centres undefined) | / | -100 | .
COc1ccc(Oc2ncc3nc(C)c(=O)n(C[C@H]4CCCO4)c3n2)cc1 | . | / | /
C[C@H]1NC(=O)NC1=O | . | / | .
O=C(c1cc2ncc(CCCl)cn2n1)N1CCCCCC1 | / | . | .
CC1CCc2nn(CC(=O)NCCCN3CCOCC3)cc2C1 (centres undefined) | . | . | .
C#CCNc1nc(C)nc2c1nnn2Cc1ccccc1F | . | ? | .
C=CCN1c2ccccc2[C@]23C[C@@H](C(=O)OC)N(S(=O)(=O)c4ccc(C(F)(F)F)cc4)C2=NC(C(=O)OC)=C(C(=O)OC)[C@H]13 | / | / | .[11.4 µM]
Cc1[nH]c(=O)c(C#N)cc1-c1ccccc1 | .[11.4 µM] | ? | .
O=C(c1cnccn1)N1CCC2(CC1)CN(Cc1ccccc1)C2 | . | / | .
Cc1ccc(NC(=S)NC2CCN(Cc3ccccc3)CC2)cc1 | / | -119 | .
CCN1CCN(S(=O)(=O)Cc2ccccc2)CC1 | .[2.29 µM] | . | .
CCC1(C(=O)O)NC(c2cc(OC)ccc2O)C2C(=O)N(Cc3ccccc3)C(=O)C21 (centres undefined) | . | . | .
COc1ccc(NC(=O)N2CCC(O)(c3cccnc3)CC2)c(OC)c1 | . | -82 | .
O=C(NC(=S)N1CCN(c2ccc(Cl)cc2[N+](=O)[O-])CC1)c1cccs1 | / | -112 | .
COc1ccc2c(c1)C(c1ccccc1OC)CC(=O)O2 (centres undefined) | .[0.0915 µM] | / | .[0.00818 µM]
O=c1c(-c2ccccc2)nc2cnc(N3CCOCC3)nc2n1C1CC1 | . | / | /
Cc1cccc(OCC(=O)NC(=S)N2CCCc3ccccc32)c1 | 20µM | . | .
CN1c2ccccc2N(C)C1(C)c1cccc2ccccc12 | / | ? | .
COC(=O)c1nnn(CC(=O)NC(=O)Nc2cccc(C)c2C)c1C(=O)OC | / | -113 | .
COc1ccc(S(=O)(=O)N2CCOCC2)cc1NC(=O)COC(=O)C1COc2ccccc2O1 (centres undefined) | / | -92 | .
CCC(C)C(=O)OC1CCC=C2C=CC(C)C(CCC3CC(O)CC(=O)O3)[C@@H]21 (some centres undefined) | . | / | .
CC(C)NC(=O)N1CCCC2(CCN(C(=O)c3ccco3)CC2)C1 | . | / | .
CCc1cccc(CC)c1NC(=O)COC(=O)c1cccc(S(=O)(=O)N2CCc3ccccc3C2)c1 | / | -90 | .
SMILES | 15-hLO-2 inh | PNC assembly inh | 12-hLO inh
C/C(=C\C(=O)C(F)(F)F)Nc1ccc(C)cc1 | / | ? | .
COc1ccc(Oc2nnnn2-c2ccccc2)cc1 | / | ? | .
O=C(O)/C=C\C(=O)N1Cc2cc3ccccc3nc2C1 | .[11.4 µM] | / | .[11.4 µM]
COC(=O)N1CC=CC1(C)C(=O)NCc1ccc(C)o1 (centres undefined) | . | / | .
Cc1ccccc1N=C1NC(=O)CS1 | . | . | .
O=C(O)c1ccc2cc(-c3ccc(O)c(C45CC6CC(CC(C6)C4)C5)c3)ccc2c1 | 7.9µM | / | ?
COC(=O)[C@@]1(Cc2ccccc2)[C@H]2c3cc(C(=O)N4CCCC4)n(Cc4cc(F)cc5c4OCOC5)c3C[C@H]2CN1C(=O)c1ccccc1 | . | / | .
CCCC(C)NC(=O)c1ccc(F)cc1 (centres undefined) | . | -82 | .
CCNc1ncc2nc(-c3ccc(OC)cc3)c(=O)n(CCc3ccccc3)c2n1 | . | / | /
Cc1cc(N2CCC(C)CC2)n2nc(C)c(-c3ccccc3)c2n1 | . | . | .
Cc1c2cccc(Sc3ccccc3)c2c2c3c(cccc13)[S+](c1ccccc1)C2 (centres undefined) | .[11.4 µM] | / | .[11.4 µM]
O=C(Nc1ccccc1Br)C1CCC(=O)N1Cc1ccccc1Cl (centres undefined) | . | ? | .
CCN1CCN(CCCNc2ncnc3nc[nH]c23)CC1 | . | ? | .
CCn1c(C)cc(/C=C2\SC(=O)N(CC(=O)Nc3ccc(C)c(C)c3)C2=O)c1C | ? | . | .
CCc1nnc(NC(=O)CCC(=O)NCC2CCCO2)s1 (centres undefined) | . | . | .
COC(=O)C1Cc2c([nH]c3ccccc23)C(C)N1 (centres undefined) | . | -91 | .
COc1ccc(C2SCCN2C(=S)Nc2cccc(Cl)c2)cc1 (centres undefined) | / | -102 | ?
Cn1ccnc1SCC(=O)Nc1ccc(Oc2ccccc2)cc1 | . | . | .
COc1ccc(-n2c(=O)c(-c3cccs3)nc3cnc(N4CCN(C)CC4)nc32)cc1 | . | / | /
O=C(C1CCCO1)N1N=C(c2ccc(Br)cc2)CC1c1ccco1 (centres undefined) | / | -89 | .
COc1ccccc1-n1cnc2cc(NCc3cccs3)ccc21 | . | -81 | .
COc1ccc(Oc2ncc3nc(C)c(=O)n(Cc4ccc(F)cc4)c3n2)cc1 | . | / | .
Cc1cnc(CNc2cc(-c3ccccc3CN(C)C)ncn2)cn1 | . | / | /
O=C1CN(S(=O)(=O)c2ccc(Cl)cc2)CC(=O)N1CCc1ccccc1 | . | . | .
CSCCC(NC(N)=O)C(=O)N(C)CC(=O)Nc1cc(C)ccc1C (centres undefined) | . | . | .
SMILES | 15-hLO-2 inh | PNC assembly inh | 12-hLO inh
COc1ccc(NC(=O)Nc2cccc([N+](=O)[O-])c2)cc1Cl | / | ? | .
CCOC(=O)C1=C(C)N=C2c3ccccc3C(=O)C2C1c1ccc(Cl)cc1 (centres undefined) | . | . | .
COc1ccccc1CNC(=O)C1CC(=O)N(c2ccc(C)c(C)c2)C1 (centres undefined) | . | -81 | .
COc1ccccc1NC(=O)c1csc(-n2nc(C)cc2C(F)(F)F)n1 | . | . | .
O=C(O)CC(CC(=O)O)C(=O)O | .[11.4 µM] | / | .[11.4 µM]
O=C(/C=C/c1ccco1)NC(=S)Nc1cc(C(F)(F)F)ccc1N1CCOCC1 | / | ? | .
Cc1ccc2nc(N/N=C\c3cccc(C)n3)cc(C)c2c1 | .[11.4 µM] | / | .[11.4 µM]
COc1ccc(N2C(=O)S[C@@H]3CS(=O)(=O)C[C@@H]32)cc1 | / | -113.4 | .
CCOC(=O)CSc1nc2c(c(=O)[nH]c(=O)n2C)n1CCCc1ccccc1 | . | -108 | .
CCCOc1ccccc1C1CC(=O)Nc2cc3c(cc21)OCCO3 (centres undefined) | / | -116 | .
COc1ccc(C)cc1-n1nnnc1SCC(=O)NC(=O)NCc1ccco1 | . | -81 | .
O=C(O)[C@H](Cc1c[nH]c2ccccc12)N1C(=O)c2ccccc2C1=O | .[11.4 µM] | / | .[11.4 µM]
O=C(CCc1ccc(Oc2cc([N+](=O)[O-])cc([N+](=O)[O-])c2)cc1)Nc1cccc(Cl)c1 | / | . | .
CCCCS(=O)(=O)N1C2=NC(C(=O)OC)=C(C(=O)OC)[C@@H]3Nc4ccccc4[C@]23C[C@H]1C(=O)OC | / | / | .[11.4 µM]
CC(C)NC(=O)N1CC2(CCN(C(=O)c3cccn3C)CC2)C1 | . | / | .
O=C(NCCSCc1ccco1)Nc1ccc(Cl)cc1 | . | . | .
c1nc(N2CCCCC2)c2[nH]cnc2n1 | / | -119 | .
CC(O)Cn1c(=O)c2c(nc(Br)n2Cc2ccccc2)n(C)c1=O (centres undefined) | / | -119 | .
CCCCc1nn(-c2cc(Cl)ccc2OC)c2c1C(=O)CC(C)(C)C2 | . | ? | .
CC(=O)O[C@H]1C[C@@]2(C)[C@H](C[C@@H](O)[C@H]3[C@@]4(C)CC[C@@H](O)[C@@H](C)[C@H]4CC[C@@]32C)C1=C(CCC=C(C)C)C(=O)O | . | / | .
Cc1onc(-c2ccccc2)c1C(=O)NC(=S)NNC(=O)c1ccccc1O | / | -95 | .
CCC(=O)CCC(=O)c1ccc2ccccc2c1 | / | ? | .
CC(=O)Nc1ccc2c(c1)nc(CCN1CCC(C)CC1)n2C | . | -101 | .

Screens deposited in PubChem BioAssay by National Center for Advancing Translational Sciences (NCATS).
